From PubChem BioAssay (NCATS)
Inconclusive results are not listed. Active and inactive are the calls of the source. Unless noted, the call rests on the fitted dose curve; in most records, active means well fitted curve in the direction sought with a large enough effect; inconclusive means small, poorly fitted or top-dose-only effect, or another doubt; inactive means no such curve, though single readings can be large; an effect the other way counts as inactive or inconclusive.

Assays:
[1] = Cell Viability - MRC5 (AID 434; calls by dose curve;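 further: potency means the concentration at half of the fitted maximal effect; cells exposed to compound for 40 hours at 37 °C; potency reflects cytotoxicity seen as loss of intracellular ATP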); conditions: MRC5 lung fibroblast viability, qHTS
How it was run: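 qHTS cytotoxicity in human lung fibroblast MRC5 cells; 40 hr treatment, 37 °C; cellular ATP by luciferase luminescence; DMSO = 0%, 100 uM tamoxifen = 100% inhibition; Hill-fit AC50.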

[2] = Cellular Toxicity (caspase-3) HepG2 (AID 654); conditions: HepG2 caspase-3 activation, luminescence; series mostly up to 92.2 µM;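 further: cells exposed to compound for 16 hours before reading; 0% = DMSO alone and 100% = caspase signal from 100 µM tamoxifen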
How it was run: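 HepG2 cells (1500/well) were treated 16 h at 37 °C in complete medium, then caspase 3/7 activity was read by Caspase-Glo luminescence. Data were normalized to DMSO and 100 uM tamoxifen; AC50 came from Hill-equation fits of qHTS concentration-response.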

[3] = Cellular Toxicity (caspase-3) HUV-EC-C (AID 656); conditions: HUV-EC-C cells, caspase-3 activation (apoptosis); series mostly up to 92.2 µM
How it was run: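 Concentration-dependent caspase 3/7 induction was assessed in HUV-EC-C cells exposed for 16 hours. Data scaled between DMSO and tamoxifen (100 uM) controls.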

[4] = Cellular Toxicity (caspase-3) SHSY5Y (AID 657); conditions: SH-SY5Y caspase-3 activation; series mostly up to 91.7 µM
How it was run: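 Readout: caspase-cleaved peptide-aminoluciferin substrate driving luciferase light in SH-SY5Y neuroblastoma cells after 16 h treatment. Response normalized to DMSO and 10 uM staurosporine controls.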

[5] = Cellular Toxicity (caspase-3) BJ (AID 658); conditions: BJ fibroblasts, luminescence; Potency: caspase-3 activation; series mostly up to 91.7 µM
How it was run: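 Readout: Caspase-Glo 3/7 luminescence increase in BJ cells after 16 hr treatment at 37 °C. Staurosporine and tamoxifen served as positive controls; AC50 values came from Hill modelling of data normalized to DMSO and 10 uM staurosporine.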

[6] = Cellular Toxicity (caspase-3) MRC-5 (AID 659); conditions: MRC-5 cells, luminescence, normalized: DMSO 0%, 10 µM staurosporine 100%; series mostly up to 91.7 µM
How it was run: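 Concentration-dependent caspase 3/7 activation is measured in human normal lung fibroblasts (MRC-5) following 16-hour treatment. AC50 values come from standard Hill-equation modeling of luminescence normalized to DMSO and 10 uM staurosporine.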

[7] = Cellular Toxicity (caspase-3) Mesangial (AID 660); conditions: mesangial cells, normalized: DMSO 0%, 100 µM tamoxifen 100%; series mostly up to 91.7 µM;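 further: cells exposed to compound for 16 h before the caspase read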
How it was run: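 Human renal glomerular mesangial cells, 1000/well, 5 h at 37 C before 16 h compound treatment. Caspase-Glo 3/7 luminescence after 20 min; normalized to DMSO and 100 uM tamoxifen, AC50 from Hill fit.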

[8] = Cellular Toxicity (caspase-3) SK-N-SH (AID 661); conditions: SK-N-SH caspase-3 activation, qHTS, DMSO as zero, staurosporine as full; series mostly up to 91.7 µM
How it was run: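 Human SK-N-SH neuroblastoma cells, 1500/well, were exposed to compounds for 16 hours at 37 °C. Caspase-Glo 3/7 luminescence was normalized to DMSO (basal) and 10 uM staurosporine (100%), and AC50 came from a Hill fit.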

[9] = Cellular Toxicity (caspase-3) H-4-II-E (AID 663); conditions: H-4-II-E rat hepatoma; Potency: caspase-3 activation; series mostly up to 92.2 µM;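 further: cells exposed to compound for 16 hr before readout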
How it was run: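 Apoptosis induction is scored as increased luminescence from caspase 3/7 substrate cleavage in rat hepatoma H-4-II-E cells exposed to compound for 16 hr. Activity is scaled between DMSO and 100 uM tamoxifen.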

[10] = Cellular Toxicity (caspase-3) Hek293 (AID 664); conditions: HEK293 caspase-3 activation, DMSO = 0%, 100 µM tamoxifen = 100%; at 92.2 µM (top of the series);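 further: cells exposed to compound for 16 h at 37 °C before readout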
How it was run: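 HEK293 cells in complete medium treated 16 h at 37 °C, then Caspase-Glo 3/7 luminescence read after 20 min at room temperature. Normalized to DMSO and 100 uM tamoxifen; AC50 from Hill fit of concentration-response.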

[11] = Cellular Toxicity (caspase-3) N2a (AID 665); conditions: N2a cells, luminescence, normalized: DMSO 0%, 10 µM staurosporine 100%; series mostly up to 92.2 µM;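 further: compound exposure lasted 16 h at 37 °C before readout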
How it was run: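 Mouse N2a neuroblastoma cells, 1500 per well, treated 16 h at 37 °C in complete medium; caspase-3/7 activity by Caspase-Glo luminescence after 1 h. Normalized to DMSO and 10 uM staurosporine; AC50 from Hill fits.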

[12] = Cellular Toxicity (caspase-3) Renal Proximal Tubule (AID 667); conditions: renal proximal tubule cells, primary cells freshly taken from rat; Potency: caspase-3 activation; series mostly up to 91.7 µM;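 further: cells exposed to compound for 16 hours at 37 °C before detection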
How it was run: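 Caspase-Glo 3/7 read-out, rat primary kidney proximal tubule cells. Compound exposure 16 h, 37 °C; detection after 1 h at RT. Activity scaled to DMSO and 10 uM staurosporine.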

[13] = MultiTox-Fluor Cytotoxicity Assay - LYMP1-001 - Dead Cells (AID 946); conditions: LYMP1-001 lymphoblastoid cells, dead-cell protease fluorescence; series mostly up to 92.2 µM
How it was run: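 Cytotoxicity as increased dead-cell protease fluorescence (bis-AAF-R110, 485/520 nm), read 60 min after MultiTox-Fluor reagent. Human lymphoblastoid line exposed 16 h; Hill-fitted AC50, with DMSO as 0% and 15 uM tetraoctylammonium bromide as 100%.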

[14] = MultiTox-Fluor Cytotoxicity Assay - LYMP1-003 - Live Cells (AID 962); conditions: LYMP1-003 lymphoblastoid cells, MultiTox-Fluor live-cell protease fluorescence; series mostly up to 92.2 µM;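 further: 0% = DMSO only and full loss = 92 µM tetraoctylammonium bromide; cytotoxic hits lower the live-cell protease signal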
How it was run: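 LYMP1-003 lymphoblastoid cells, 2500/well in complete medium, treated 16 h at 37 C; live-cell protease cleavage of GF-AFC read by fluorescence (Ex/Em 405/510) after 60 min reagent; AC50 from Hill fits of concentration-response.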

[15] = Cell Viability - LYMP1-003 - Assay at 24 hr (AID 963); conditions: LYMP1-003 lymphoblastoid cell viability; series mostly up to 92.2 µM;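 further: plate controls were DMSO only for no effect and tetraoctylammonium bromide positive control for full effect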
How it was run: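 Human lymphoblastoid LYMP1-003 cells, 2500/well, treated 24 h at 37 C in complete medium. Viability read as intracellular ATP by CellTiter-Glo luminescence after 30 min at room temperature; AC50 from Hill-equation fits of qHTS concentration-response.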

[16] = qHTS Assay for Identification of Small Molecule Inducers of Hypoxia Response (AID 2120; active means well fitted curve in the direction sought with a large enough effect in the signal ratio, with a control signal flat, not every such curve was filed as active; the % refers to the signal ratio; further: 0% is about no effect); conditions: hypoxia response reporter cells, beta-lactamase ratio readout; series mostly up to 104 µM
How it was run: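 HRE-bla ME-180 cells in Opti-MEM with 0.5% dialyzed FBS, pre-plated 4-5 h, then compound titration for 17 h at 37 degrees Celsius. CCF4 loaded 2.5 h at room temperature; 460/530 nm ratio gave %Activity and AC50 for induction.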

[17] = target: Peroxisome proliferator-activated receptor alpha (Homo sapiens) (UniProt Q07869); assay: qHTS assay for small molecule agonists of the peroxisome proliferator-activated receptor alpha (PPARalpha) signaling pathway (AID 651778); conditions: PathHunter PPARalpha complementation, chemiluminescence, 6 h; max response: hits give high values; further: % of control where 0% means no effect
Chain of Peroxisome proliferator-activated receptor alpha (Homo sapiens) (Q07869 whole entry, looked up): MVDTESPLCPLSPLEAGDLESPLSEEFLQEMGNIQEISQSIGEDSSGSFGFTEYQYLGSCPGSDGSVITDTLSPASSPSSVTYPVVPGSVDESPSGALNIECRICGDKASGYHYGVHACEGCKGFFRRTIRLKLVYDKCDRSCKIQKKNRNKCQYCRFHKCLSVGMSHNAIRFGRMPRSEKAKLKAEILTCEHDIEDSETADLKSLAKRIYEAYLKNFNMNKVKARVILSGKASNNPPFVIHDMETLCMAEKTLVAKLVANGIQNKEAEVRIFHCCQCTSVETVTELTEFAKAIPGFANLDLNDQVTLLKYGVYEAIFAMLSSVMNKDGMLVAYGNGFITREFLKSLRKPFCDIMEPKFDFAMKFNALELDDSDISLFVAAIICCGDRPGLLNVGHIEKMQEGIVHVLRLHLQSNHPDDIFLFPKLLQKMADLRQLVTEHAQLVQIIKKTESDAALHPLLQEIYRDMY
How it was run: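 Chemiluminescence from complemented enzyme reported PPARalpha activation in cells after 6 hr of compound treatment at 37 C. The detection reagent was incubated for 60 min at room temperature, and compounds were scored as agonists.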

[18] = qHTS assay for small molecule agonists of the antioxidant response element (ARE) signaling pathway measured by Nrf2-dependant transcriptional activity - cell viability counter screen (AID 720653; active means well fitted curve in the direction sought with a large enough effect in the repeat runs; an effect the other way counts as inactive or inconclusive; further: on the % scale 0 is the no-effect control and ±100 the full control effect); conditions: ARE-bla HepG2 viability, CellTiter-Glo ATP luminescence, 16 h; max response: hits give low values
How it was run: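 Cytotoxicity counter screen: intracellular ATP quantified by CellTiter-Glo luminescence in the same ARE-bla HepG2 plates, after 16 h compound exposure and a 2 h beta-lactamase substrate step.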

[19] = qHTS assay for cell viability of HEK293 cells (AID 743288); conditions: ATP luminescence (CellTiter-Glo), 18 h; max response: hits give low values; further: on the % scale 0 is the no-effect control and ±100 the full control effect; nearly all actives have a fitted effect of over 50% in size
How it was run: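 Luminescent ATP quantitation served as the viability read-out. Cells (parental HEK293, 2,000/well) received compounds after at least 5 h at 37 C and were exposed for 18 h before a 30 min room-temperature reagent step.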

[20] = qHTS assay for cell viability of the p53RE-bla HCT-116 cell line (AID 743292); conditions: p53RE-bla HCT-116 viability, ATP luminescence, 16 h; series mostly up to 95 µM; further: on the % scale 0 is the no-effect control and ±100 the full control effect; nearly all actives have a fitted effect of over 55% in size
How it was run: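 ATP-based luminescence, 16 h compound exposure at 37 C, p53RE-bla HCT-116 cells at 4,000/well.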

O=[N+]([O-])c1ccc(F)cc1F
inactive: Potency [1] > 92 µM | Potency [2] | Potency [3] | Potency [4] | Potency [5] | outcome [6] | outcome [7] | outcome [8] | Potency [9] | caspase-3 activation [10] -0.155% | outcome [11] | Potency [12] | Potency [13] | Potency [14] | Potency [15] | Potency [16] | max response [17] -5.98% | max response [18] 13.3% | max response [19] 3.6% | Potency [20]

Clc1nc2ccccc2nc1Cl
inactive: Potency [1] > 92 µM | Potency [2] | Potency [3] | Potency [4] | Potency [5] | outcome [6] | outcome [7] | outcome [8] | Potency [9] | caspase-3 activation [10] 15.8% | outcome [11] | Potency [12] | Potency [13] | Potency [14] | Potency [15] | Potency [16] | max response [17] 0.306% | max response [18] 0.874% | max response [19] -15.1% | Potency [20]

O=C1OC(=O)c2ccccc21
inactive: Potency [1] > 92 µM | Potency [2] | Potency [3] | Potency [4] | Potency [5] | outcome [6] | outcome [7] | outcome [8] | Potency [9] | caspase-3 activation [10] 1.71% | outcome [11] | Potency [12] | Potency [13] | Potency [14] | Potency [15] | Potency [16] | max response [17] 5.7% | max response [18] -7.68% | max response [19] -11.3% | Potency [20]

C=CC(=O)CC
inactive: Potency [1] > 92 µM | Potency [2] | Potency [3] | Potency [4] | Potency [5] | outcome [6] | outcome [7] | outcome [8] | Potency [9] | caspase-3 activation [10] 0.103% | outcome [11] | Potency [12] | Potency [13] | Potency [14] | Potency [15] | Potency [16] | max response [17] 8.86% | max response [18] -0.839% | max response [19] -3.35% | Potency [20]

CCCCC(CC)COCCCN (stereo not given)
inactive: Potency [1] > 92 µM | Potency [2] | Potency [3] | Potency [4] | Potency [5] | outcome [6] | outcome [7] | outcome [8] | Potency [9] | caspase-3 activation [10] -1.34% | outcome [11] | Potency [12] | Potency [13] | Potency [14] | Potency [15] | Potency [16] | max response [17] -9.53% | max response [18] -14.9% | max response [19] 10.2% | Potency [20]

Cc1ccccc1OCC1CO1 (stereo not given)
inactive: Potency [1] > 92 µM | Potency [2] | Potency [3] | Potency [4] | Potency [5] | outcome [6] | outcome [7] | outcome [8] | Potency [9] | caspase-3 activation [10] 0.226% | outcome [11] | Potency [12] | Potency [13] | Potency [14] | Potency [15] | Potency [16] | max response [17] -1.41% | max response [18] 0.854% | max response [19] -12.7% | Potency [20]

NC(=O)Nc1nc2ccccc2[nH]1
inactive: Potency [1] > 92 µM | Potency [2] | Potency [3] | Potency [4] | Potency [5] | outcome [6] | outcome [7] | outcome [8] | Potency [9] | caspase-3 activation [10] -0.34% | outcome [11] | Potency [12] | Potency [13] | Potency [14] | Potency [15] | Potency [16] | max response [17] -2.7% | max response [18] -9.91% | max response [19] -5.65% | Potency [20]

Cc1ccc(C(=O)O)cc1[N+](=O)[O-]
inactive: Potency [1] > 92 µM | Potency [2] | Potency [3] | Potency [4] | Potency [5] | outcome [6] | outcome [7] | outcome [8] | Potency [9] | caspase-3 activation [10] -1.69% | outcome [11] | Potency [12] | Potency [13] | Potency [14] | Potency [15] | Potency [16] | max response [17] -2.73% | max response [18] -1.34% | max response [19] 1.99% | Potency [20]

OCC(CBr)(CBr)CBr
inactive: Potency [1] > 92 µM | Potency [2] | Potency [3] | Potency [4] | Potency [5] | outcome [6] | outcome [7] | outcome [8] | Potency [9] | caspase-3 activation [10] 0.713% | outcome [11] | Potency [12] | Potency [13] | Potency [14] | Potency [15] | Potency [16] | max response [17] 1.63% | max response [18] -12.4% | max response [19] -19.9% | Potency [20]

Cc1ccc2ccc3cccc4ccc1c2c34
inactive: Potency [1] > 92 µM | Potency [2] | Potency [3] | Potency [4] | Potency [5] | outcome [6] | outcome [7] | outcome [8] | Potency [9] | caspase-3 activation [10] 0.114% | outcome [11] | Potency [12] | Potency [13] | Potency [14] | Potency [15] | Potency [16] | max response [17] -2.03% | max response [18] 2.48% | max response [19] -6.64% | Potency [20]

Cc1ccc(N)cc1[N+](=O)[O-]
inactive: Potency [1] > 92 µM | Potency [2] | Potency [3] | Potency [4] | Potency [5] | outcome [6] | outcome [7] | outcome [8] | Potency [9] | caspase-3 activation [10] -1.57% | outcome [11] | Potency [12] | Potency [13] | Potency [14] | Potency [15] | Potency [16] | max response [17] -0.223% | max response [18] -10.7% | max response [19] 4.69% | Potency [20]
